Measured values: PubChem BioAssay AID1159580 (chemical genetic matrix, 2015)
The whole screen tested about 5,500 compounds, of which about 2,000 (36%) were called active. Inconclusive results (about 18%) are left out. Cut-off read from the data, not from the text of the source: active = normalized growth mostly below about 0.91 (no sharp cut-off); inconclusive = no clear call, values can overlap the other calls; inactive = mostly above about 0.92. This is one part of the list.

Test: chemical genetic growth profiling, strain panel (AID 1159580);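 note: tested at 20 µM; growth read once vehicle control cultures reached saturation at 30 °C; 1 = growth at the plate median or of vehicle wells; lower values mean less growth of the strain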
Details: S. cerevisiae deletion strains, growth OD
[1] = locus YAL013W, strain DEP1, active compounds read low
[2] = locus YBR229C, strain ROT2, active compounds read low
[3] = locus YDL101C, strain DUN1, active compounds read low
[4] = locus YDR150W, strain NUM1, active compounds read low
[5] = locus YEL061C, strain CIN8, active compounds read low
[6] = locus YGR078C, strain PAC10, active compounds read low
[7] = locus YHR030C, strain SLT2, active compounds read low
[8] = locus YHR087W, strain rtc3, active compounds read low
[9] = locus YJL187C, strain SWE1, active compounds read low
[10] = locus YJR043C, strain POL32, active compounds read low
[11] = locus YJR075W, strain HOC1, active compounds read low
[12] = locus YLR039C, strain RIC1, active compounds read low
[13] = locus YLR058C, strain SHM2 (second series), active compounds read low
[14] = locus YLR085C, strain ARP6, active compounds read low
[15] = locus YLR262C, strain YPT6, active compounds read low
[16] = locus YML094W, strain GIM5, active compounds read low
[17] = locus YMR219W, strain ESC1, active compounds read low
[18] = locus YMR263W, strain SAP30, active compounds read low
[19] = locus YNL153C, strain GIM3, active compounds read low
[20] = locus YNL298W, strain CLA4 (second series), active compounds read low
[21] = locus YNL322C, strain KRE1, active compounds read low
[22] = locus YNR030W, strain Alg12, active compounds read low
[23] = locus YOL006C, strain TOP1, active compounds read low
[24] = locus YPL055C, strain LGE1, active compounds read low
[25] = locus YPL241C, strain CIN2, active compounds read low
[26] = locus YPR135W, strain CTF4, active compounds read low

Measured: normalized growth

COc1cc(/C=N\NC(=S)NC2CC3CCC2C3)cc(OC)c1OC (stereo unspecified)
inactive: [1] 0.985 | [2] 1.01 | [3] 1 | [4] 0.998 | [5] 0.994 | [6] 1 | locus YGR229C, strain SMI1, active compounds read low 1 | [7] 0.816 | [8] 1.03 | [9] 0.996 | [10] 1.02 | [11] 1.05 | [12] 0.97 | [13] 1.02 | [15] 1.05 | [16] 0.913 | [17] 1.02 | [18] 0.975 | [19] 1.01 | [20] 0.889 | [21] 1.01 | [22] 0.92 | [24] 0.923 | [25] 0.898 | [26] 0.843
active: [14] 0.653 | [23] 0.51

COc1cc(C=Nc2ccc(F)cc2)cc(OC)c1OC
inactive: [1] 0.995 | [2] 0.978 | [3] 1 | [4] 0.896 | [5] 0.986 | [6] 1 | [7] 1.02 | [8] 1.01 | [9] 0.998 | [10] 1.01 | [11] 0.954 | locus YKL190W, strain CNB1, active compounds read low 0.98 | [12] 0.983 | [13] 1.02 | [14] 0.965 | [15] 0.98 | [16] 0.988 | [17] 0.985 | [18] 1.01 | locus YMR307W, strain GAS1, active compounds read low 0.938 | [19] 1.01 | [20] 1 | [21] 0.979 | [22] 0.979 | [23] 1 | [24] 1.02 | [25] 0.997 | [26] 1.11

S=C(N/N=C\c1cccs1)NC1CC2CCC1C2 (stereo unspecified)
active: [7] 0.763 | locus YLR113W, strain HOG1, active compounds read low 0.788 | locus YPL256C, strain CLN2, active compounds read low 0.736
inactive: locus YAR019C, strain CDC15, active compounds read low 0.943 | locus YBL105C, strain PKC1, active compounds read low 0.94 | locus YBR135W, strain CKS1, active compounds read low 0.959 | locus YBR136W, strain MEC1, active compounds read low 0.95 | locus YBR160W, strain CDC28, active compounds read low 0.954 | locus YDL017W, strain CDC7, active compounds read low 0.941 | locus YDL028C, strain MPS1, active compounds read low 0.958 | [3] 0.952 | locus YDL108W, strain KIN28, active compounds read low 0.951 | locus YDL132W, strain cdc53, active compounds read low 0.96 | locus YDL214C, strain PRR2, active compounds read low 0.913 | locus YDR052C, strain DBF4, active compounds read low 0.945 | locus YDR054C, strain cdc34, active compounds read low 0.928 | locus YDR226W, strain ADK1, active compounds read low 0.937 | locus YDR477W, strain SNF1, active compounds read low 0.91 | locus YER123W, strain YCK3, active compounds read low 0.938 | locus YER133W, strain GLC7, active compounds read low 0.905 | locus YFL009W, strain cdc4, active compounds read low 0.934 | locus YFL029C, strain CAK1, active compounds read low 0.94 | locus YFR003C, strain YPI1, active compounds read low 0.951 | locus YFR019W, strain FAB1, active compounds read low 0.956 | locus YFR028C, strain CDC14, active compounds read low 0.944 | locus YGR040W, strain KSS1, active compounds read low 0.909 | locus YGR052W, strain FMP48, active compounds read low 0.921 | locus YGR092W, strain DBF2, active compounds read low 0.794 | locus YHR079C, strain IRE1, active compounds read low 0.75 | locus YHR082C, strain KSP1, active compounds read low 0.898 | locus YHR205W, strain SCH9, active compounds read low 0.732 | locus YIL147C, strain SLN1, active compounds read low 0.956 | locus YJL095W, strain BCK1, active compounds read low 0.89 | locus YJL128C, strain PBS2, active compounds read low 0.957 | locus YJL157C, strain FAR1, active compounds read low 0.885 | locus YJR016C, strain ILV3, active compounds read low 0.945 | locus YJR066W, strain TOR1 (second series), active compounds read low 0.87 | locus YJR066W, strain TOR1, active compounds read low 0.908 | locus YKL048C, strain ELM1, active compounds read low 0.934 | locus YKL067W, strain YNK1, active compounds read low 0.95 | locus YKL101W, strain HSL1, active compounds read low 0.949 | locus YKL193C, strain SDS22, active compounds read low 0.947 | locus YKL203C, strain TOR2, active compounds read low 0.978 | locus YLR133W, strain CKI1, active compounds read low 0.913 | locus YLR403W, strain SFP1, active compounds read low 0.787 | locus YML070W, strain DAK1, active compounds read low 0.927 | locus YMR001C, strain CDC5, active compounds read low 0.944 | locus YMR205C, strain PFK2 (second series), active compounds read low 0.946 | locus YMR277W, strain FCP1, active compounds read low 0.946 | locus YNL006W, strain LST8, active compounds read low 0.957 | locus YNL020C, strain ARK1, active compounds read low 0.918 | locus YNL161W, strain CBK1, active compounds read low 0.936 | locus YNL183C, strain NPR1, active compounds read low 0.967 | locus YNL207W, strain RIO2, active compounds read low 0.929 | locus YNL222W, strain SSU72, active compounds read low 0.936 | locus YNL307C, strain MCK1 (second series), active compounds read low 0.842 | locus YOL078W, strain AVO1, active compounds read low 0.939 | locus YOL136C, strain PFK27, active compounds read low 0.881 | locus YOR061W, strain CKA2, active compounds read low 0.948 | locus YOR119C, strain RIO1, active compounds read low 1.01 | locus YOR231W, strain MKK1, active compounds read low 0.935 | locus YOR329C, strain SCD5, active compounds read low 0.949 | locus YPL031C, strain PHO85, active compounds read low 0.879 | locus YPL153C, strain RAD53, active compounds read low 0.88 | locus YPL204W, strain HRR25, active compounds read low 0.842 | locus YPL209C, strain IPL1, active compounds read low 0.943 | locus YPR025C, strain CCL1, active compounds read low 0.959 | locus YPR106W, strain ISR1, active compounds read low 0.953 | locus YPR111W, strain DBF20, active compounds read low 0.953 | strain NNK1, active compounds read low 0.947 | strain TSCII, active compounds read low 0.932
